# From PubChem BioAssay (EPA / NIEHS)
# Activity calls are given as the source filed them. How the source made its calls: active means hit-call score of the fitted dose curve at least 0.9, where 1 is the maximum; inactive means score below 0.9.
# What was measured:
# [1] = ATG_GLI_CIS: Attagene CIS-FACTORIAL HepG2 Assay for human Zinc Finger Protein GLI1 (AID 2282945); conditions: HepG2, Attagene cis-factorial reporter mRNA, GLI element; actives raise or lower the signal
# Method in brief: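 HepG2 cells transiently transfected with cis-promoter multiplexed reporter units report endogenous transcription factor activity. After 24 h chemical exposure, reporter mRNA was quantified by RT-PCR, 6-FAM labelling, HpaI digestion and capillary electrophoresis, with bidirectional fitting against DMSO.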
# [2] = ATG_ISRE_CIS: Attagene CIS-FACTORIAL HepG2 Assay for human Interferon Regulatory Factor 1 (IRF1) binding to an Interferon-Stimulated Response Element (ISRE) (AID 2282948); conditions: HepG2 ISRE cis-reporter (Attagene), mRNA transcription readout; actives raise or lower the signal
# Method in brief: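 Multiplexed mRNA reporter readout in human liver HepG2 cells: cis-element-driven reporters transfected, compound added for 24 h, transcripts amplified, fluorescently labelled and sized by capillary electrophoresis; curve fitting bidirectional against DMSO.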
# [3] = ATG_M_32_CIS: Attagene CIS-FACTORIAL HepG2 Assay for M32 Transcription Factor (Internal Marker) (AID 2282949); conditions: HepG2 Attagene cis-factorial M32 reporter, mRNA; actives raise or lower the signal;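 further: background control marker of the multiplexed CIS panel rather than a real target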
# Method in brief: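 Transient MRTU transfection of HepG2; 24 h compound treatment; TriZol RNA, oligo(dT) RT, reporter PCR, 6-FAM primer extension, HpaI cut, CE. Gain/loss of signal vs DMSO.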
# [4] = ATG_M_06_CIS: Attagene CIS-FACTORIAL HepG2 Assay for M06 Transcription Factor (Internal Marker) (AID 2282950); conditions: HepG2 Attagene CIS-FACTORIAL M06 internal marker reporter; actives raise or lower the signal
# Method in brief: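 HepG2 cells transiently transfected with cis-regulated multiple reporter transcription units were exposed to chemical for 24 h; reporter mRNA was quantified by RT-PCR, 6-FAM primer labelling, HpaI digestion and capillary electrophoresis, fitted bidirectionally against DMSO.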
# [5] = target: Hypoxia-inducible factor 1-alpha (Homo sapiens) (UniProt Q16665); test: ATG_HIF1a_CIS: Attagene CIS-FACTORIAL HepG2 Assay for human Hypoxia Inducible Factor 1 (HIF1A) (AID 2282951); conditions: HepG2 Attagene cis-factorial HIF1a reporter transcription; actives raise or lower the signal
# Method in brief: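 Cis-element reporter constructs were transiently transfected into HepG2 cells, which were treated for 24 h; reporter RNA was reverse-transcribed, amplified, labelled and resolved by capillary electrophoresis.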
# [6] = target: Hepatocyte nuclear factor 6 (Homo sapiens) (UniProt Q9UBC0); test: ATG_HNF6_CIS: Attagene CIS-FACTORIAL HepG2 Assay for human Hepatocyte Nuclear Factor 6 (HNF6) (AID 2282952); conditions: HepG2 Attagene cis-factorial HNF6 reporter transcription; actives raise or lower the signal
# Method in brief: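 Twenty-four-hour chemical treatment of reporter-transfected HepG2 cells precedes RNA isolation, DNase-treated reverse transcription and PCR of reporter sequences. Labelled fragments are sized by capillary electrophoresis and fitted bidirectionally versus DMSO.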
# [7] = target: Heat shock factor protein 1 (Homo sapiens) (UniProt Q00613); test: ATG_HSE_CIS: Attagene CIS-FACTORIAL HepG2 Assay for human Heat Shock Transcription Factor 1 (HSE) (AID 2282953); conditions: HepG2 HSE cis-reporter, Attagene RNA transcription; actives raise or lower the signal
# Method in brief: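 HepG2 cells transiently transfected with multiple reporter transcription units under cis-regulatory promoter control, measuring endogenous transcription factor activity. After 24 h chemical exposure, reporter mRNA quantified by RT-PCR, fluorescent labelling, HpaI digestion and capillary electrophoresis; bidirectional fit versus DMSO.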
# [8] = ATG_MRE_CIS: Attagene CIS-FACTORIAL HepG2 Assay for human Metal Responsive Element (MRE) (AID 2282954); conditions: HepG2 MRE cis-reporter transcription, Attagene multiplex; actives raise or lower the signal
# Method in brief: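 Readout: capillary electrophoresis of 6-FAM-labelled, HpaI-digested RT-PCR reporter products. System: HepG2 cells carrying transient multiplexed cis reporters, dosed 24 h. Analysis: bidirectional fit, DMSO baseline.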
# [9] = ATG_PBREM_CIS: Attagene CIS-FACTORIAL HepG2 Assay for human Phenobarbital-responsive Enhancer Module (PBREM) (AID 2282955); conditions: HepG2 PBREM cis-reporter, Attagene multiplexed transcription; actives raise or lower the signal
# Method in brief: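 Multiplexed cis-reporter readout in human hepatoma HepG2 cells; PBREM-regulated transcript quantified after 24 h exposure by fluorescent RT-PCR fragment analysis. Signal changes up or down fitted relative to DMSO.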
# [10] = target: Paired box protein Pax-6 (Homo sapiens) (UniProt P26367); test: ATG_Pax6_CIS: Attagene CIS-FACTORIAL HepG2 Assay for human Paired Box 6 (PAX6) (AID 2282956); conditions: HepG2 CIS-FACTORIAL PAX6 reporter transcription, RNA readout; actives raise or lower the signal
# Method in brief: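 Fluorescent RT-PCR products separated by capillary electrophoresis report PAX6-linked promoter mRNA in HepG2 cells 24 h post-dose. Curves fitted bidirectionally, DMSO as negative control.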
# [11] = ATG_PXRE_CIS: Attagene CIS-FACTORIAL HepG2 Assay for human Pregnane X Receptor Element (PXRE) (AID 2282957); conditions: HepG2 Attagene CIS-FACTORIAL PXRE reporter, mRNA; actives raise or lower the signal
# Method in brief: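 Bidirectional activity, baselined to DMSO, derived from reporter mRNA fluorescence (RT-PCR plus capillary electrophoresis) in HepG2 cells bearing cis-promoter reporter units, 24 h exposure.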
# [12] = ATG_PPRE_CIS: Attagene CIS-FACTORIAL HepG2 Assay for human Peroxisome Proliferator-activated Response Element (PPRE) (AID 2282958); conditions: HepG2 PPRE cis-element reporter, Attagene transcription factor profiling; actives raise or lower the signal
# Method in brief: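 DMSO served as negative control and baseline for bidirectional curve fitting. Signal came from PPRE-regulated reporter mRNA in HepG2 cells, measured 24 h post-dosing by RT-PCR, 6-FAM primer extension and capillary electrophoresis.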
# [13] = ATG_RORE_CIS: Attagene CIS-FACTORIAL HepG2 Assay for human RAR-related Orphan Receptor Element (RORE) (AID 2282959); conditions: HepG2 Attagene cis-factorial RORE reporter, mRNA; actives raise or lower the signal
# Method in brief: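 Transfect HepG2 with MRTUs; treat 24 h; extract RNA; RT with oligo(dT); PCR with reporter-specific primers; 6-FAM primer extension; HpaI digest 2 h at 37 C; capillary electrophoresis. Fit vs DMSO, bidirectional.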
# [14] = ATG_Sox_CIS: Attagene CIS-FACTORIAL HepG2 Assay for human SRY-box transcription factor (SOX) (AID 2282960); conditions: HepG2 Attagene cis-factorial SOX reporter, mRNA; actives raise or lower the signal
# Method in brief: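 Fluorescence-labelled cDNA fragments from reporter transcripts, sized by CE, give the signal. Cells: HepG2, transiently transfected with cis-regulated reporter units. Exposure 24 h; DMSO negative control; bidirectional curve fitting.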
# [15] = target: Transcription factor Sp1 (Homo sapiens) (UniProt P08047); test: ATG_Sp1_CIS: Attagene CIS-FACTORIAL HepG2 Assay for human Specificity Protein 1 (Sp1) (AID 2282961); conditions: HepG2 Sp1 cis-reporter transcription, actives raise or lower the signal
# Method in brief: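 Chemicals are dosed onto HepG2 cells transfected with multiple cis-promoter reporter constructs, and after 24 h reporter RNA is reverse-transcribed, PCR-amplified and resolved by capillary electrophoresis for fluorescence quantitation; activity is scored up or down against DMSO.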
# [16] = ATG_SREBP_CIS: Attagene CIS-FACTORIAL HepG2 Assay for human Sterol Regulatory Element Binding (SREBP) (AID 2282962); conditions: HepG2 Attagene cis-factorial SREBP reporter, mRNA; actives raise or lower the signal
# Method in brief: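 Endogenous factor activity is measured in HepG2 through multiplexed reporter units under cis-element control. Following a 24 h incubation, reporter transcripts are reverse-transcribed, PCR-amplified and sized by capillary electrophoresis; activity is fitted in both directions relative to DMSO.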
# [17] = target: Signal transducer and activator of transcription 3 (Homo sapiens) (UniProt P40763); test: ATG_STAT3_CIS: Attagene CIS-FACTORIAL HepG2 Assay for human Signal Transducer and Activator of Transcription 3 (STAT3) (AID 2282963); conditions: HepG2, Attagene cis-factorial STAT3 reporter transcription; actives raise or lower the signal
# Method in brief: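 Uses human liver HepG2 transiently carrying cis-regulated reporter transcription units. Following 24 h dosing, reporter mRNA induction was detected by RT-PCR and capillary electrophoresis, analysed bidirectionally versus DMSO.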
# [18] = ATG_TA_CIS: Attagene CIS-FACTORIAL HepG2 Assay for human TA Basal Promoter (AID 2282964); conditions: HepG2 Attagene CIS-factorial TA basal promoter reporter; actives raise or lower the signal
# Method in brief: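 HepG2 cells transiently transfected with multiplexed cis-promoter reporter units, dosed 24 h. Reporter mRNA measured by RT-PCR, 6-FAM labelling, HpaI digestion and capillary electrophoresis; bidirectional fit versus DMSO baseline, serving as background control.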
# [19] = ATG_GRE_CIS: Attagene CIS-FACTORIAL HepG2 Assay for human Glucocorticoid Response Elements (GRE) (AID 2282947); conditions: HepG2 GRE cis-reporter, Attagene multiplex mRNA; actives raise or lower the signal
# Method in brief: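 HepG2, transient cis-reporter transfection, 24 h. Reporter mRNA: RT-PCR then CE, fluorescence. Fit both directions vs DMSO.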
# Sequence of Transcription factor Sp1 (Homo sapiens) (P08047 whole entry, looked up): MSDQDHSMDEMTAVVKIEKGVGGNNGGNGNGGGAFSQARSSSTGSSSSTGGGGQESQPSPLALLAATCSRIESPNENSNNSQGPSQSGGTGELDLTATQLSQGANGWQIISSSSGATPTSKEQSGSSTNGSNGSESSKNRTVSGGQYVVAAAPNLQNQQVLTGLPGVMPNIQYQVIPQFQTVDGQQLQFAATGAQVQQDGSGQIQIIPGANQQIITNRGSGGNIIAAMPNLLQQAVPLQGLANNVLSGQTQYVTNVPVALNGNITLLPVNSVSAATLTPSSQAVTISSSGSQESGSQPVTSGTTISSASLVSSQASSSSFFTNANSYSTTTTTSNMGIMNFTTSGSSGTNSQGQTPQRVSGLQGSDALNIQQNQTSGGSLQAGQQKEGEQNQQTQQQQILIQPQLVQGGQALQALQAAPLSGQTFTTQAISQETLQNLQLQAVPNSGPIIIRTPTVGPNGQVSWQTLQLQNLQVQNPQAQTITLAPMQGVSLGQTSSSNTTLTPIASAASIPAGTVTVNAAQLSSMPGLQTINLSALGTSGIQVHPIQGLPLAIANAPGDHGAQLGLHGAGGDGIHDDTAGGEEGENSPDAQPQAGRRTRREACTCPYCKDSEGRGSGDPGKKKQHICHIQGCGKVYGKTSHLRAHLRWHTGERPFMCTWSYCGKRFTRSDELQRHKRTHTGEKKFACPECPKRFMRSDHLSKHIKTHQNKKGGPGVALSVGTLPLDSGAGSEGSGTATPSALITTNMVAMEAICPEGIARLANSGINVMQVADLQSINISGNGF
# Sequence of Hypoxia-inducible factor 1-alpha (Homo sapiens) (Q16665 whole entry, looked up): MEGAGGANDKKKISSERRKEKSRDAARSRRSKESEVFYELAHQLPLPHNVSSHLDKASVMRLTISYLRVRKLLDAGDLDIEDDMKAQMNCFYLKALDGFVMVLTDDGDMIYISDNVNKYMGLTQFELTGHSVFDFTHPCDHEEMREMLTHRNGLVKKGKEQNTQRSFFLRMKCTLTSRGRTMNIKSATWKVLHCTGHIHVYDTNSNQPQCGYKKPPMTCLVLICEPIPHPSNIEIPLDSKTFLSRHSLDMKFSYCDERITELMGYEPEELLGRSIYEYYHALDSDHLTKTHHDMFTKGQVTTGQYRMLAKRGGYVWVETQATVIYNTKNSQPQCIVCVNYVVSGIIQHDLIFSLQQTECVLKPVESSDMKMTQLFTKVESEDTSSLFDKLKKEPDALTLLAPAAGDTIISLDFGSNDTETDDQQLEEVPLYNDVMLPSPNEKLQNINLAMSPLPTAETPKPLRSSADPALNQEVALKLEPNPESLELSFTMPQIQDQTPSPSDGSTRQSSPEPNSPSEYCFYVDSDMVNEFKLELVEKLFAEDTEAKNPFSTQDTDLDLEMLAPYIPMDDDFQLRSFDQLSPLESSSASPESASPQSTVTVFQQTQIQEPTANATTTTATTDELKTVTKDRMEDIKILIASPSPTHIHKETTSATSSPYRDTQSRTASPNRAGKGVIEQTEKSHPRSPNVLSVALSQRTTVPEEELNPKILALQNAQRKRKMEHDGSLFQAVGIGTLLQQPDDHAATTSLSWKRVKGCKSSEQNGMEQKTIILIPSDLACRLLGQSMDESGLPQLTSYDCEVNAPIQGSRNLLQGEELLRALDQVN
# Sequence of Hepatocyte nuclear factor 6 (Homo sapiens) (Q9UBC0 whole entry, looked up, the tested form may be a part): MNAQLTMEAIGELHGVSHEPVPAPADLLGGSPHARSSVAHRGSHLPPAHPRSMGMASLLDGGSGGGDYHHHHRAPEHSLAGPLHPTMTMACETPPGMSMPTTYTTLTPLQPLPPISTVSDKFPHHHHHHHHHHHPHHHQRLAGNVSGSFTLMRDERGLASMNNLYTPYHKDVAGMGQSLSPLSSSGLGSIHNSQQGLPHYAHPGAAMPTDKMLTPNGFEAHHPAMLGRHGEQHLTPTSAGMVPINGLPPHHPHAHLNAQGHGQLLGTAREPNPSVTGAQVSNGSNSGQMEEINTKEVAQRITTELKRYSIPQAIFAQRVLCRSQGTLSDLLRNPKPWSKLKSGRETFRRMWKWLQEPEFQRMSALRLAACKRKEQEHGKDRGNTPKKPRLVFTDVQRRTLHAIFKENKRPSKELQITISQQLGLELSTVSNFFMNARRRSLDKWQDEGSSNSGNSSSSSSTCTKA
# Sequence of Heat shock factor protein 1 (Homo sapiens) (Q00613 whole entry, looked up): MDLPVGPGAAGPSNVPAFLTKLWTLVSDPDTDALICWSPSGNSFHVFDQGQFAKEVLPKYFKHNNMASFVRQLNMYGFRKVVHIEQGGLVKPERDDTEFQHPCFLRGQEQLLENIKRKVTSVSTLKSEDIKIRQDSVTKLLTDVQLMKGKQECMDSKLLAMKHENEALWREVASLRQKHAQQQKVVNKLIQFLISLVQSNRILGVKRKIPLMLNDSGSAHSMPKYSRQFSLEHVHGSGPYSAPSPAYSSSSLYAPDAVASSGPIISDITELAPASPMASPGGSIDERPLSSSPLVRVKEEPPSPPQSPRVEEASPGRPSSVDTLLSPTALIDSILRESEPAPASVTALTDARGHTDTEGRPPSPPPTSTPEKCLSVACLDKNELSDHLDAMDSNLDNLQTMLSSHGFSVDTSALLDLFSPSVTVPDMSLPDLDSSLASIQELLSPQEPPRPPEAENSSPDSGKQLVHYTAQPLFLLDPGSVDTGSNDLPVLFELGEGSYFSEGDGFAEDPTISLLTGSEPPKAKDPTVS
# Sequence of Paired box protein Pax-6 (Homo sapiens) (P26367 whole entry, looked up): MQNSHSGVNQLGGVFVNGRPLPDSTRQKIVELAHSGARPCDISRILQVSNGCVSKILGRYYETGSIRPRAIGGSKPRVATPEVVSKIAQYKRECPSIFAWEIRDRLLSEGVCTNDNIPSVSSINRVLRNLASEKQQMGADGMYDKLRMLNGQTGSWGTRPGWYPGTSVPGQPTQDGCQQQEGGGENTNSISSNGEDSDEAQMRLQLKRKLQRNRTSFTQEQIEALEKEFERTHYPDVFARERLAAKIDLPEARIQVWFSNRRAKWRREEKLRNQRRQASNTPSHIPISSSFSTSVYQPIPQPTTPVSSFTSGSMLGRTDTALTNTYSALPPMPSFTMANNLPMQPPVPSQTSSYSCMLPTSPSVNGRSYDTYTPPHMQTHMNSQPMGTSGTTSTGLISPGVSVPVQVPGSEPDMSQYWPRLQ
# Sequence of Signal transducer and activator of transcription 3 (Homo sapiens) (P40763 whole entry, looked up): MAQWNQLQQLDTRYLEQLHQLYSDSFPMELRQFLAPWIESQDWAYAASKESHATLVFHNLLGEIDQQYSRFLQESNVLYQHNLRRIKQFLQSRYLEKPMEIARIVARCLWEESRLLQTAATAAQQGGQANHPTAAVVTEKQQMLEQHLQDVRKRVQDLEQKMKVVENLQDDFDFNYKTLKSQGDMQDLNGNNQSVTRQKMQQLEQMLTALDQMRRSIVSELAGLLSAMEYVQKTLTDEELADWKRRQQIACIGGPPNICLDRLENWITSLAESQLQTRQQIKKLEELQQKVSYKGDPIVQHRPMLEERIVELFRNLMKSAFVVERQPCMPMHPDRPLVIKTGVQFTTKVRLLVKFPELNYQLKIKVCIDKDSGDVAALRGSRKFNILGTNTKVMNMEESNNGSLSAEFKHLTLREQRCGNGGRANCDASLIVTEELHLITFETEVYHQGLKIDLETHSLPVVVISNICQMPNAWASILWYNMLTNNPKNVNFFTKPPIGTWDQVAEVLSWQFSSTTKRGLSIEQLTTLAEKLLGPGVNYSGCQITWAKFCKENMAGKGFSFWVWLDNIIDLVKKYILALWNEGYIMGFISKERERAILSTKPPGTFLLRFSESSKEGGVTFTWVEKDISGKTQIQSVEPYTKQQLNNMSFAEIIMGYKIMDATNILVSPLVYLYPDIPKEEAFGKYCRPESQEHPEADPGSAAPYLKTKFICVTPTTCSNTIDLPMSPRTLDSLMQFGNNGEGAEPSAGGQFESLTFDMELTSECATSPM
structure (smiles),measurement,setting,value
CC(C)=CC(=O)O,outcome,[1],inactive
same,outcome,[2],inactive
same,outcome,[3],inactive
same,outcome,[4],inactive
same,outcome,[5],inactive
same,outcome,[6],inactive
same,outcome,[7],inactive
same,outcome,[8],inactive
same,outcome,[9],inactive
same,outcome,[10],inactive
same,AC50,[11],99.5 µM (active)
same,outcome,[12],inactive
same,outcome,[13],inactive
same,outcome,[14],inactive
same,outcome,[15],inactive
same,outcome,[16],inactive
same,outcome,[17],inactive
same,outcome,[18],inactive
Cc1cccc(C)c1,outcome,[1],inactive
same,outcome,[19],inactive
same,outcome,[2],inactive
same,outcome,[5],inactive
same,outcome,[7],inactive
same,outcome,[8],inactive
same,outcome,[9],inactive
same,outcome,[10],inactive
same,AC50,[11],34.4 µM (active)
same,outcome,[12],inactive
same,outcome,[13],inactive
same,outcome,[14],inactive
same,outcome,[15],inactive
same,outcome,[16],inactive
same,outcome,[17],inactive
same,outcome,[18],inactive
CCC(C)(C)C1CCC(OC)CC1 (stereo unspecified),outcome,[1],inactive
same,outcome,[2],inactive
same,outcome,[3],inactive
same,outcome,[4],inactive
same,outcome,[5],inactive
same,outcome,[6],inactive
same,outcome,[7],inactive
same,outcome,[8],inactive
same,outcome,[9],inactive
same,outcome,[10],inactive
same,AC50,[11],3.33 µM (active)
same,outcome,[12],inactive
same,outcome,[13],inactive
same,outcome,[14],inactive
same,outcome,[15],inactive
same,outcome,[16],inactive
same,outcome,[17],inactive
same,outcome,[18],inactive
CC(=O)N(C)C,outcome,[1],inactive
same,outcome,[19],inactive
same,outcome,[2],inactive
same,outcome,[4],inactive
same,outcome,[5],inactive
same,outcome,[7],inactive
same,outcome,[8],inactive
same,outcome,[9],inactive
same,outcome,[10],inactive
same,outcome,[11],inactive
same,outcome,[12],inactive
same,outcome,[13],inactive
same,outcome,[14],inactive
same,outcome,[15],inactive
same,outcome,[16],inactive
same,outcome,[17],inactive
same,outcome,[18],inactive
[Cu+],outcome,[1],inactive
same,outcome,[19],inactive
same,outcome,[2],inactive
same,outcome,[4],inactive
same,outcome,[6],inactive
same,outcome,[7],inactive
same,AC50,[8],1.09 µM (active)
same,outcome,[10],inactive
same,outcome,[11],inactive
same,outcome,[14],inactive
same,outcome,[15],inactive
same,outcome,[16],inactive
same,outcome,[17],inactive
same,outcome,[18],inactive
CC1=CC(O)CC(C)(C)C1 (stereo unspecified),outcome,[1],inactive
same,outcome,[19],inactive
same,outcome,[2],inactive
same,outcome,[4],inactive
same,outcome,[6],inactive
same,outcome,[7],inactive
same,outcome,[8],inactive
same,outcome,[10],inactive
same,AC50,[11],10.8 µM (active)
same,outcome,[12],inactive
same,outcome,[14],inactive
same,outcome,[15],inactive
same,outcome,[16],inactive
same,outcome,[17],inactive
same,outcome,[18],inactive
Cc1ccccc1S,outcome,[1],inactive
same,outcome,[2],inactive
same,outcome,[3],inactive
same,outcome,[4],inactive
same,outcome,[5],inactive
same,outcome,[6],inactive
same,AC50,[7],113 µM (active)
same,AC50,[8],102 µM (active)
same,outcome,[9],inactive
same,AC50,[10],60.4 µM (active)
same,AC50,[11],19.7 µM (active)
same,outcome,[12],inactive
same,outcome,[13],inactive
same,AC50,[14],103 µM (active)
same,AC50,[15],80.3 µM (active)
same,AC50,[16],41.7 µM (active)
same,outcome,[17],inactive
same,outcome,[18],inactive
CCO[Si](CC)(OCC)OCC,outcome,[1],inactive
same,outcome,[2],inactive
same,outcome,[3],inactive
same,outcome,[4],inactive
same,outcome,[5],inactive
same,outcome,[6],inactive
same,outcome,[7],inactive
same,outcome,[8],inactive
same,outcome,[9],inactive
same,outcome,[10],inactive
same,AC50,[11],2.33 µM (active)
same,outcome,[13],inactive
same,outcome,[14],inactive
same,outcome,[15],inactive
same,outcome,[16],inactive
same,outcome,[17],inactive
same,outcome,[18],inactive
CC(=O)OC(C)(C)C1CC=C(C)CC1 (stereo unspecified),outcome,[1],inactive
same,outcome,[2],inactive
same,outcome,[3],inactive
same,outcome,[4],inactive
same,outcome,[5],inactive
same,outcome,[6],inactive
same,outcome,[7],inactive
same,outcome,[8],inactive
same,outcome,[9],inactive
same,outcome,[10],inactive
same,AC50,[11],36.9 µM (active)
same,outcome,[12],inactive
same,outcome,[13],inactive
same,outcome,[14],inactive
same,outcome,[15],inactive
same,outcome,[16],inactive
same,outcome,[17],inactive
same,outcome,[18],inactive
